Assays:
Experiment in all cases: log2 ratio of Biotin-Ahx-Ub-VS probe labelling (fragment/DMSO); higher = less target engagement (more negative = stronger competition), active = hit call of the paper (q ≤ 0.05, log2 ratio ≤ -1)
Settings in all cases: compound concentration: 200 uM; treatment time: 3 h
USP42 = molecular target: T1, USP42 (UniProt Q9H9J4)
T1 sequence (whole entry): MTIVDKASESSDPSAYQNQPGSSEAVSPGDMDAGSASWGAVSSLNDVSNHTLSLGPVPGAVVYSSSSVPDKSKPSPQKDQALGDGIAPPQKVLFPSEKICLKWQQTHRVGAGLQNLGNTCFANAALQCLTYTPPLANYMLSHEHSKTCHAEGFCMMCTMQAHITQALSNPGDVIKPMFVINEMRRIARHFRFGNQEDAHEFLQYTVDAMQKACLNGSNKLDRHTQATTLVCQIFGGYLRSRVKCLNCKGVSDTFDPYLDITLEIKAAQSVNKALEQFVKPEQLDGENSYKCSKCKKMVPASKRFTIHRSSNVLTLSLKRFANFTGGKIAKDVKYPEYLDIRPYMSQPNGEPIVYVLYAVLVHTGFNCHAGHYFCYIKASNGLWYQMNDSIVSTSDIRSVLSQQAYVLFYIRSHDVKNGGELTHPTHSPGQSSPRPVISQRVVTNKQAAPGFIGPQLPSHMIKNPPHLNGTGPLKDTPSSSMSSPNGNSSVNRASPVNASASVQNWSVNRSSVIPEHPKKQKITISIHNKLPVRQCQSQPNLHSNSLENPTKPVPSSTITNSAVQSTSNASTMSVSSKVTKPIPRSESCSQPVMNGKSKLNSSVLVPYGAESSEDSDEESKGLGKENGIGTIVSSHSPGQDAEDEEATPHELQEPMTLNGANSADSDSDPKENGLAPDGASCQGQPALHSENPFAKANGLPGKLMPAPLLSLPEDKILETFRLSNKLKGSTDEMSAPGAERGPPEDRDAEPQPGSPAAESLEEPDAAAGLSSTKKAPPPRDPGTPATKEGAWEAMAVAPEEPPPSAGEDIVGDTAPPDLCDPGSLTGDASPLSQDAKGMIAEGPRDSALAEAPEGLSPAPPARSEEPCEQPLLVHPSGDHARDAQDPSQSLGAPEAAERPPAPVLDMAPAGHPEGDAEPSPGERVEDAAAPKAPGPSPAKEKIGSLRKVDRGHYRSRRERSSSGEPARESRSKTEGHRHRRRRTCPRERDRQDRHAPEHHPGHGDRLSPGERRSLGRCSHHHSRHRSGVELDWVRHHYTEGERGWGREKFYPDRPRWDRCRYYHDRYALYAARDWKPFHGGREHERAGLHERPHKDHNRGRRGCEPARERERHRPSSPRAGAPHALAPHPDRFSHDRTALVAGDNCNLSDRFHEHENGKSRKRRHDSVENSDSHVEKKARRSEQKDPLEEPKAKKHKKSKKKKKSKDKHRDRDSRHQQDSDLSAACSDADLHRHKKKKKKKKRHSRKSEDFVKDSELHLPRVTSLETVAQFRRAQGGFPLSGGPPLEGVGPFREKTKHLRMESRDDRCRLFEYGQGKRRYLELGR
Summary of the method: (§1)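 Using Biotin-Ahx-Ub-VS at 0.5 µM final for 1 h, DUBs were labelled in HEK293T lysate (495 µg per sample) that had first been treated in triplicate with fragment at 200 µM or vehicle for 3 h. NeutrAvidin enrichment, LysC and trypsin digestion and diaPASEF LC-MS/MS followed. Spectronaut label-free quantities were global-median-normalised. Values are average log2 fragment/vehicle ratios by unpaired t-test, using proteins with ≥2 unique peptides.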

USP46 = USP46 (UniProt P62068)
Summary of the method: as §1

USP47 = molecular target: T2, USP47 (UniProt Q96K76)
T2 sequence (whole entry): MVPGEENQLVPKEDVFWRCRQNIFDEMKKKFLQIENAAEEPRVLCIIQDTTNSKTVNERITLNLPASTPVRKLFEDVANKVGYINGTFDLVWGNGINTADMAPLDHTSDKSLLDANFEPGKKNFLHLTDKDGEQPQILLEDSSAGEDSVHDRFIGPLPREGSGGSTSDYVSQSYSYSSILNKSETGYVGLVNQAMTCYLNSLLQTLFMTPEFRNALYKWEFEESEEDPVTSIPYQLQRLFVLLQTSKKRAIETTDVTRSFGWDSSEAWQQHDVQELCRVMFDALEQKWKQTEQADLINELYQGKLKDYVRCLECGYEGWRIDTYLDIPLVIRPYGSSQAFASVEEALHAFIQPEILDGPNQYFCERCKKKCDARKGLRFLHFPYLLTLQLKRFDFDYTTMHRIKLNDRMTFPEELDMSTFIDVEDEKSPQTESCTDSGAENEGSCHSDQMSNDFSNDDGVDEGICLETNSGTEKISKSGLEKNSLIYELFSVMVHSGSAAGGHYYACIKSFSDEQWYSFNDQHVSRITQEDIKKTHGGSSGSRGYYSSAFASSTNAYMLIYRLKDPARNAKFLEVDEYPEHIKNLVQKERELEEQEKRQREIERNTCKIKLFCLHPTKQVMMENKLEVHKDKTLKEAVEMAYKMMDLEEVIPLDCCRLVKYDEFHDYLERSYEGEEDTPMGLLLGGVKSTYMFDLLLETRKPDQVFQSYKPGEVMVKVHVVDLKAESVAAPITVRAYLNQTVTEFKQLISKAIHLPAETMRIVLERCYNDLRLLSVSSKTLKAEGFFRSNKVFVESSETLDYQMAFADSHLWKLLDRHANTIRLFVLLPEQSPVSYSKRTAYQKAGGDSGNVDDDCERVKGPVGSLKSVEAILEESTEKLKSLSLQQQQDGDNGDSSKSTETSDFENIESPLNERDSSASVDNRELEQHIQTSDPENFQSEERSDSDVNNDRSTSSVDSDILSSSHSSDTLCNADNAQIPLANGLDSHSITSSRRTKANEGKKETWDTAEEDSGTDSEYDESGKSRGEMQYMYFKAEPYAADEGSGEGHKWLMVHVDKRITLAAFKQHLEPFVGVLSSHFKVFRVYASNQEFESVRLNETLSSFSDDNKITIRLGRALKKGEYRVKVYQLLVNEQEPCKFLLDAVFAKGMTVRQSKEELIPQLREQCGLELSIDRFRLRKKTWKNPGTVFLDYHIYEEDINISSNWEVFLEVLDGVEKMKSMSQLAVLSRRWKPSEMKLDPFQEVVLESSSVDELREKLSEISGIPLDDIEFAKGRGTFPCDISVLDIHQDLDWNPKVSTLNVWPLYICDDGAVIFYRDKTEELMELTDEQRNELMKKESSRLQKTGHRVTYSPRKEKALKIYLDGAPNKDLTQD
Summary of the method: as §1

USP48 = molecular target: T3, USP48 (UniProt Q86UV5)
T3 sequence (whole entry): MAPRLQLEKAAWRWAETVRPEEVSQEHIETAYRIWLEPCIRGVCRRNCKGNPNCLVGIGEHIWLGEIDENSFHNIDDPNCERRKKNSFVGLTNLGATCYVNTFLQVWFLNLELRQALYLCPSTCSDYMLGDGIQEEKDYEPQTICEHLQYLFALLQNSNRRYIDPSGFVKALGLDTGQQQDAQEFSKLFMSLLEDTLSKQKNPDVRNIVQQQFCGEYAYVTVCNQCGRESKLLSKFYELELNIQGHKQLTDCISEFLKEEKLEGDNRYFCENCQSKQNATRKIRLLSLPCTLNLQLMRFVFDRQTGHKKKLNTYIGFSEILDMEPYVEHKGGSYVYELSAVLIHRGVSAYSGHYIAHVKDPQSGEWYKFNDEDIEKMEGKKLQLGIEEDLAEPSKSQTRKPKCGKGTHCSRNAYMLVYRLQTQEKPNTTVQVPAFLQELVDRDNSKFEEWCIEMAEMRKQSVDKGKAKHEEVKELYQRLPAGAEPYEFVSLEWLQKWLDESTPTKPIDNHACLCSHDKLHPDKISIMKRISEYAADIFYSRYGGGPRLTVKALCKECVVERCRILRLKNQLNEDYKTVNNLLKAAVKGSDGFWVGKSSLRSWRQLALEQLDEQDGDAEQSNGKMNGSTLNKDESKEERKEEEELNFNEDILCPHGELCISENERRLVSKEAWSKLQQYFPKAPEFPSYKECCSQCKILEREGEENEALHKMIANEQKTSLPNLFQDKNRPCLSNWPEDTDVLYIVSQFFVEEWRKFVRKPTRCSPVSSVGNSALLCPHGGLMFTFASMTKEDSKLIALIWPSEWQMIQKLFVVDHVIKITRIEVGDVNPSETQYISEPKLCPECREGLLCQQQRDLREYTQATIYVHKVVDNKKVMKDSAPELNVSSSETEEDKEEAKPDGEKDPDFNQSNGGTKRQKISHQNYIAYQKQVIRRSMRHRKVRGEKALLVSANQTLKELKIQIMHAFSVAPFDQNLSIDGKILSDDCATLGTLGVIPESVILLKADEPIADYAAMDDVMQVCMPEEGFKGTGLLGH
Summary of the method: as §1

USP5 = molecular target: T4, USP5 (UniProt P45974)
T4 sequence (whole entry): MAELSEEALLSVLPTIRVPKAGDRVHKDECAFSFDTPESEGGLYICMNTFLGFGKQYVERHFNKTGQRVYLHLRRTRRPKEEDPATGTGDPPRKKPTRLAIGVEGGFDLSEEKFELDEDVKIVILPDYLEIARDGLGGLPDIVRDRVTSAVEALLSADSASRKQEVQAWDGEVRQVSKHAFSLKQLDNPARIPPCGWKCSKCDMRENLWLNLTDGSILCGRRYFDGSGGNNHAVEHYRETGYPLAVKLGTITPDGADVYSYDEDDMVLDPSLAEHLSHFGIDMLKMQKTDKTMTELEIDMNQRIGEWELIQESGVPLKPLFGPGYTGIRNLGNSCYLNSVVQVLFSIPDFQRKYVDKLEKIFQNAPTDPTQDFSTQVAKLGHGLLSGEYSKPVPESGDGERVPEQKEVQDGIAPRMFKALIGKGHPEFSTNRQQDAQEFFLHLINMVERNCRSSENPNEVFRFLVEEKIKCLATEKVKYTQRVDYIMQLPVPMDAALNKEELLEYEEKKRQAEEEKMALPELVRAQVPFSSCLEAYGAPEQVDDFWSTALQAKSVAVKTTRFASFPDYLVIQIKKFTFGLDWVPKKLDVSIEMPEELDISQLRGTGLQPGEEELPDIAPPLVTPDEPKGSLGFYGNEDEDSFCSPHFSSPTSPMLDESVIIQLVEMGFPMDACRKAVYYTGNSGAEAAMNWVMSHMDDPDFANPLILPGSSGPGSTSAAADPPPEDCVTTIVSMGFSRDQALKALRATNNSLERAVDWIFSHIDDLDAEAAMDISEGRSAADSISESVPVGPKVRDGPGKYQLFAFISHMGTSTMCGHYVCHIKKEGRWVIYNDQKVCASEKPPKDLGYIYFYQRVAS
Summary of the method: as §1

USP54 = USP54 (UniProt Q70EL1)
Summary of the method: as §1

USP7 = USP7 (UniProt Q93009)
Summary of the method: as §1

USP8 = molecular target: T5, USP8 (UniProt P40818)
T5 sequence (whole entry): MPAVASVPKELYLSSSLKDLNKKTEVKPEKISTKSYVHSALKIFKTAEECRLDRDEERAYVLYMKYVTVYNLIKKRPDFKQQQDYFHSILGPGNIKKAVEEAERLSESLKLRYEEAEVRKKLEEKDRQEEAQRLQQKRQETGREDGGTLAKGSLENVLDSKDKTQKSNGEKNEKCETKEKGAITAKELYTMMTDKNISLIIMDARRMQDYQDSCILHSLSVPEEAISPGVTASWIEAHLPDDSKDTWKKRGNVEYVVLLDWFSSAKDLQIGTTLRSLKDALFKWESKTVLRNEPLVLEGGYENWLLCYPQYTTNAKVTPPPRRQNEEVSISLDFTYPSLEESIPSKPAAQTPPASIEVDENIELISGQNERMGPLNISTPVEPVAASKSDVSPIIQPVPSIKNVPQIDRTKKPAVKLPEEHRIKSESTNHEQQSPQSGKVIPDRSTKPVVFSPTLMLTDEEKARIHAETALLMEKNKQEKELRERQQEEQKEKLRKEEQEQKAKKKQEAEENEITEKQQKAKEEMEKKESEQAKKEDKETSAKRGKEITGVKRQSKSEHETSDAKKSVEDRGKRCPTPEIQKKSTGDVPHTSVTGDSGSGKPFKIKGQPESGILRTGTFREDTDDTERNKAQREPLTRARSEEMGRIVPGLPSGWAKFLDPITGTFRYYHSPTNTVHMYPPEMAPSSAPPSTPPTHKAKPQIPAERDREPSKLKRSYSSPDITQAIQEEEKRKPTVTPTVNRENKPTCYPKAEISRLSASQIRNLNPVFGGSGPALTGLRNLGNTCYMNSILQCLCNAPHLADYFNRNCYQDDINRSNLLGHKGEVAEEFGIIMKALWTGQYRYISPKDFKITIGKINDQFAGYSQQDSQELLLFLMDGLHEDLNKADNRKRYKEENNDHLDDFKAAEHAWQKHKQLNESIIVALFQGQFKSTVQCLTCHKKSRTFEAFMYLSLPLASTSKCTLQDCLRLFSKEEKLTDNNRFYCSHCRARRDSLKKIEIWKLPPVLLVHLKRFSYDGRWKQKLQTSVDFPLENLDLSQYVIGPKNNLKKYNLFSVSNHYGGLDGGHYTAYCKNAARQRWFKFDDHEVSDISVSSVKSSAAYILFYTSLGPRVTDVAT
Summary of the method: as §1

Measured: log2 ratio of Biotin-Ahx-Ub-VS probe labelling

Chain of USP54 (Q70EL1 whole entry): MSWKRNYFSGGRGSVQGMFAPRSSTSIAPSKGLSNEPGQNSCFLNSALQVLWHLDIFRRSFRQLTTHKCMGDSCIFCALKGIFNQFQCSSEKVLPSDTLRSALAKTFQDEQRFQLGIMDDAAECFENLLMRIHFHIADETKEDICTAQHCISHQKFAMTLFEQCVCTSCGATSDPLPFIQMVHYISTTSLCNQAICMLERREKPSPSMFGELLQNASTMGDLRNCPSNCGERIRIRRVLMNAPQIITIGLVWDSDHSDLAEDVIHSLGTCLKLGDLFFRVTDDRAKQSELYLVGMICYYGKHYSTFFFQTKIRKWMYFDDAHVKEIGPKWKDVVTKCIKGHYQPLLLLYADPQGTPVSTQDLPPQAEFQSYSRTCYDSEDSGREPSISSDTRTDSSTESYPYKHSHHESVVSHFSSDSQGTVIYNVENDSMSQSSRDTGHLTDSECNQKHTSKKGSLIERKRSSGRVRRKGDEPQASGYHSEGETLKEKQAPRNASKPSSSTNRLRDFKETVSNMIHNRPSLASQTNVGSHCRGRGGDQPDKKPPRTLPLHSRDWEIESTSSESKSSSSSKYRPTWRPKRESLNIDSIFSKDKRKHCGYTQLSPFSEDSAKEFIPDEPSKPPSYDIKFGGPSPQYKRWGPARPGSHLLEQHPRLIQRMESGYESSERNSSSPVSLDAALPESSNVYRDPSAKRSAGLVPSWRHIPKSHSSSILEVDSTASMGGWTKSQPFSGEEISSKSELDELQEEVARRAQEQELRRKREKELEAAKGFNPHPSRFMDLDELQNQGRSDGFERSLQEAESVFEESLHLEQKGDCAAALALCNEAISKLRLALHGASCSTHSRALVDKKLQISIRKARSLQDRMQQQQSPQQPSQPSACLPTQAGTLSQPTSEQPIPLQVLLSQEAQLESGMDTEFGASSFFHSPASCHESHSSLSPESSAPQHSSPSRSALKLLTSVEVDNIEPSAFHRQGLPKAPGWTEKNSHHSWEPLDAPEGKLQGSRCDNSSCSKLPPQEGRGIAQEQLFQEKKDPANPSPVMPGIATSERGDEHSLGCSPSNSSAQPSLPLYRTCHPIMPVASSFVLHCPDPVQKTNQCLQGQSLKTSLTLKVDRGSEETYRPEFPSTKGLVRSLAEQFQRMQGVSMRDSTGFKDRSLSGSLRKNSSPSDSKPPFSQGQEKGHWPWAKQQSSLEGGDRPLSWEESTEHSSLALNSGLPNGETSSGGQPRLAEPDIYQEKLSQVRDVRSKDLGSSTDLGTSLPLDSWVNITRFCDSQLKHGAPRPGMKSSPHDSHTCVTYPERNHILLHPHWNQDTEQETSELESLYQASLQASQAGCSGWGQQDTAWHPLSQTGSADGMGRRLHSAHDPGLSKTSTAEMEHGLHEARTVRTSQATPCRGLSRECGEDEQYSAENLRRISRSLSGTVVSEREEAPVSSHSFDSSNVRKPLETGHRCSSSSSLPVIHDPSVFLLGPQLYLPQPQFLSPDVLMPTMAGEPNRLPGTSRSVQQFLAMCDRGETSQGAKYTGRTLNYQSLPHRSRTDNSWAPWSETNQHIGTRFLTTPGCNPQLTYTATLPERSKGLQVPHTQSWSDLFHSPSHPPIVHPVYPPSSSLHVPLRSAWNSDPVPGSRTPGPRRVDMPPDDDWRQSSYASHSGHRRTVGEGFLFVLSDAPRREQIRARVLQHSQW
Chain of USP46 (P62068 whole entry): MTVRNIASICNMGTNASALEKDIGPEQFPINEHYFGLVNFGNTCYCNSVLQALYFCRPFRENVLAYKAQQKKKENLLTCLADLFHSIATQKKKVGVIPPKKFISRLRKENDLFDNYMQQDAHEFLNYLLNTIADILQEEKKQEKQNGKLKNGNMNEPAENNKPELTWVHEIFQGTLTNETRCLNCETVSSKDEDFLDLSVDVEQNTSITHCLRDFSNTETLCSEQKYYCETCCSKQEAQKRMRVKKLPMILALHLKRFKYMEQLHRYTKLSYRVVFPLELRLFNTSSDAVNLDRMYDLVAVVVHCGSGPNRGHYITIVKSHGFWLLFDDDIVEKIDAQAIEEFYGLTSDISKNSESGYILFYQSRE
Chain of USP7 (Q93009 whole entry, looked up): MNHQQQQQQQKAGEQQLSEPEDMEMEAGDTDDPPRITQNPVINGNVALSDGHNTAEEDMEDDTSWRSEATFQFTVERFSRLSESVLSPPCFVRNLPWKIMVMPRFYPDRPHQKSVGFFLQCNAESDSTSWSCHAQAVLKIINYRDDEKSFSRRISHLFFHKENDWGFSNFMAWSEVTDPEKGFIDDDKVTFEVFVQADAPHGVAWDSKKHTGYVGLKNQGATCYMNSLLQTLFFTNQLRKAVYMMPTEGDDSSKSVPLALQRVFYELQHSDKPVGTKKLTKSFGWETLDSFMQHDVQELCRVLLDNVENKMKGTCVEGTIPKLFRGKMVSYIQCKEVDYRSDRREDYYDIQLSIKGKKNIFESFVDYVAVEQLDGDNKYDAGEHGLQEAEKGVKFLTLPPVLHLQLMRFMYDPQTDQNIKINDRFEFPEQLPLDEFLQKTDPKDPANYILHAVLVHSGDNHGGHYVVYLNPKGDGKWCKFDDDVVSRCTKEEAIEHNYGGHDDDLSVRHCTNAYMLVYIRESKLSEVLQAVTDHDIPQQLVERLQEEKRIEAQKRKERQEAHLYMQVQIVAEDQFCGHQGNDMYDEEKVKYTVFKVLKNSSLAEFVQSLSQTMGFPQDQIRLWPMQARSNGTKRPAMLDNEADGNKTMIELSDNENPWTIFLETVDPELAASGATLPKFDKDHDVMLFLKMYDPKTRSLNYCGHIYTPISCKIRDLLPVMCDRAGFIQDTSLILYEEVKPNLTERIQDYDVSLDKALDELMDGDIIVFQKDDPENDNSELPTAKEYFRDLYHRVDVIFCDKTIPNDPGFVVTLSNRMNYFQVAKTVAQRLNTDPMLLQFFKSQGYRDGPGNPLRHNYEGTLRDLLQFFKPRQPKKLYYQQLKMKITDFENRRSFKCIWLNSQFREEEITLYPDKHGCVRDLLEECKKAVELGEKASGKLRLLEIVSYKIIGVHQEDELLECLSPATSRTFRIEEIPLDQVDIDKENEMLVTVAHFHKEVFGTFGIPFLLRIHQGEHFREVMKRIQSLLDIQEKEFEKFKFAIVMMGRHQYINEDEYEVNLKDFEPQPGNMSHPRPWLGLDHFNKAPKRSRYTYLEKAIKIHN

Cc1ncsc1CCNC(=O)CCl
inactive: USP42 0.0552 | USP46 0.359 | USP47 0.687 | USP48 0.00776 | USP5 0.325 | USP54 0.227 | USP7 0.0797 | USP8 0.298

— the supplement of paper PMC11732987, “Enantioselective OTUD7B fragment discovery through chemoproteomics screening and high-throughput optimisation” (Communications Chemistry, 2025)
